According to PubChem BioAssay AID588676 (Johns Hopkins Ion Channel Center, 2011):
Among all 310,000 compounds or so, about 3,900 (1.3%) were called active. The sample holds actives, similar compounds and a random draw of the others, so the mix is not that of the screen.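 The calls were made as follows: active = calcium-response B-score plate-corrected more than 3 library SD below zero, starting fluorescence within 5 deviations, no agonist response on first addition; inactive = the rest.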

Each compound was assayed against Mas-related G-protein coupled receptor member X1 (Homo sapiens) (UniProt Q96LB2) (assay: blockade of BAM8-22-evoked MrgX1 calcium response – HEK293 cells, Fluo-4 calcium flux, primary screen (AID 588676;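 as to B-score: peak minus trough fluorescence over baseline after final BAM8-22 challenge near maximal dose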)). Details: Fluo-4, BAM8-22 antagonism, at 10 µM; active compounds read low.
Mas-related G-protein coupled receptor member X1 (Homo sapiens), sequence (Q96LB2 whole entry, looked up): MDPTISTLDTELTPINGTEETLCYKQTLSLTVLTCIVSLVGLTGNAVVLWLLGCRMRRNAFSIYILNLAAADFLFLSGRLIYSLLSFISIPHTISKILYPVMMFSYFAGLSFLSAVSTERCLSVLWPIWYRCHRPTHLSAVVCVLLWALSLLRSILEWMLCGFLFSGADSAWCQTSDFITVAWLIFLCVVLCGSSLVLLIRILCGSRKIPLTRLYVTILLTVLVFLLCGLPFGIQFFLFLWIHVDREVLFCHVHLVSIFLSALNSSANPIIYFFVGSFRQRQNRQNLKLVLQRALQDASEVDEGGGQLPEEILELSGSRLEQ

B-score, active:
CCOC(=O)Cc1csc(SCc2cc(=O)oc3cc(O)ccc23)n1 -5.51, c1ccc(COc2ccccc2CNCc2cccnc2)cc1 -6.34, COc1ccc(S(=O)(=O)N2CCN(C(=O)NC3CCCCC3)CC2)cc1 -4.64, CCCn1c(=O)c2ccccc2n2c(SCC(=O)/C(C#N)=C(\C)N)nnc12 -7.91, CCOc1ccccc1C1CC(c2ccc(Cl)cc2)Nc2nc(N)nn21 (configuration not stated) -7.74, O=S(=O)(c1ccc2ccccc2c1)N1CCN(S(=O)(=O)N2CCOCC2)CC1 -11.5, O=C(C1CCN(S(=O)(=O)c2cnc[nH]2)CC1)N1CCN(Cc2ccc3c(c2)OCO3)CC1 -6, CCc1cc2c(SCC(=O)Nc3ncc(Cl)c(C)c3Cl)ncnc2s1 -4.97, Cc1ccc(Nc2nc(-c3ccc(O)cc3O)cs2)nc1 -4.59, C1=C(N2CCOCC2)/C(=C/c2nc3ccccc3[nH]2)CC1 -5.3, CC(C)OCCCNc1ncnc2c1[nH]c1ccc(F)cc12 -12, Cc1ccc(S(=O)(=O)N2CCN(C(=O)c3ccccc3-c3nc4ccccc4s3)CC2)c(C)c1 -4.66, COc1cccc2sc(N(CCCN(C)C)C(=O)C(c3ccccc3)c3ccccc3)nc12 -7.14, C=C(C)C1CC=C(C)/C(=N\NC(=O)CNc2ccccc2OC)C1 (configuration not stated) -6.1, CCOc1ccc(C(=O)NC2CCN(S(=O)(=O)CC)CC2)cc1 -5.83, CC(=O)N(C)c1ccc(NC(=O)C(F)(F)F)cc1 -7.18, Cc1ccc2cc(/C=N/Nc3ccc(C(=O)O)cc3)c(Cl)nc2c1 -14.6, CCc1cc(=O)oc2cc(C)cc(OCC(=O)N3CCC[C@@H]3C(=O)O)c12 -7.63, c1cc(-n2cnnn2)ccc1NC1=NCCC1 -5.5, COc1cccc(-c2cc(C(=O)N/N=C/c3ccc(OC)c(COC(C)=O)c3)c3ccccc3n2)c1 -7.49

B-score, inactive:
CCc1ccc2[nH]c(=O)c(Cc3ccccc3)c(O)c2c1, Cc1ccc(N(C(=O)Cc2cccs2)C2C=CS(=O)(=O)C2)cc1Cl (configuration not stated), CC(=O)C1=C(C)NC(=O)NC1c1ccc2c(c1)OCO2 (configuration not stated), COc1ccc(C2CC(c3ccc(Cl)cc3Cl)Nc3nc(N)nn32)cc1OC (configuration not stated), O=Cc1ccc(OCc2cn3ccccc3n2)cc1, CCOc1ccccc1C1CC(c2ccccc2)Nc2nc(N)nn21 (configuration not stated), CCc1nnc(NC(=O)CSc2nnc(Cc3ccccc3)n2-c2ccc(OC)cc2)s1, CCN1CCN(CCNC(=O)c2ccc3c(c2)NC(=O)/C(=C\c2ccc(OC)c(OC)c2)S3)CC1, O=C(Nc1ccc(C(=O)O)c(O)c1)c1ccccc1, CCOC(=O)C(Sc1ncc(C#N)c(N)n1)C(C)C (configuration not stated), Clc1ccc(-c2nnc(-c3ccccc3)nc2N2CCSCC2)cc1, Cc1cc(C(=O)NC2CCCc3c2cnn3-c2cccc(C)c2C)c(C)o1 (configuration not stated), S=C(NCCc1ccccc1)NCC1CCCO1 (configuration not stated), Cc1nn(-c2ccccc2)c(C)c1NC(=O)CCl, Cc1ccc(OC(=O)CCC(=O)Nc2ccc(Br)cc2)cc1, COc1ccc(C(=O)Cc2cnn(-c3ccccc3)c2)c(O)c1, CC(CCc1ccccc1)NC(=O)c1cnc(Cl)c(Cl)c1 (configuration not stated), S=C(NCc1ccc(Cl)cc1)NC1CCCCC1, COc1ccc(C)cc1NC(=S)N1CCOCC1, CCOC(=O)CC1C(=O)NCCN1c1nc2c(C)cccn2c(=O)c1/C=C1\SC(=S)N(C(C)CC)C1=O (configuration not stated), O=C(NC(C(=O)NCCN1CCOCC1)C12CC3CC(CC(C3)C1)C2)C1CCCCC1 (configuration not stated), CCCCN(C)CCC(=O)Nc1ccc(Cl)cc1, COc1ccc(C(=O)CSc2nccc(=O)[nH]2)cc1, COc1ccc(C(=O)N(Cc2ccc(N(C)C)cc2)C2CCS(=O)(=O)C2)cc1 (configuration not stated), COCCCNCC(=O)Nc1sc(C)c(C)c1C(=O)OC, O=C1CCC(C(=O)N2CCC(O)(c3ccccc3)CC2)CN1CCc1ccccc1 (configuration not stated), Cc1ccc(S(=O)(=O)NC(=O)Nc2nc(-c3ccc(F)c(F)c3)cs2)cc1, CCOc1ccc(C(=O)NCCCN2CCCC2=O)cc1, COc1cccc(CNC(=O)CN(C)S(=O)(=O)c2ccc3c(c2)c(=O)n(C)c(=O)n3C)c1, CCOC(=O)N1CCN(C(=O)c2cn(C)c3ccc(S(=O)(=O)N(CC)CC)cc3c2=O)CC1, Brc1ccc2c(c1)[C@H]1OCC[C@H]1[C@@H](c1cccs1)N2, COc1ccc(NS(=O)(=O)c2cc(NC(=O)CC(=O)c3ccc([N+](=O)[O-])cc3)ccc2C)cc1, CCOC(=O)C1C(c2ccc(Cl)cc2)NC(=S)NC1(O)C(F)(F)F (configuration not stated), CCCOc1ccc(N2C(=O)CC(N(CCc3ccc(S(N)(=O)=O)cc3)C(C)=O)C2=O)cc1 (configuration not stated), CC(NC(=O)CNC(=O)Cc1cccc2ccccc12)c1ccc(S(N)(=O)=O)cc1 (configuration not stated), O=C(CSc1nc2nccnc2c(=O)n1Cc1cccs1)Nc1ccccc1F, CCOC(=O)c1nn(-c2cccc(C)c2)cc1C(=O)c1ccccc1, O=C(NNc1ccccc1Cl)C(O)(c1cccc(C(F)(F)F)c1)c1cccc(C(F)(F)F)c1, CCCCc1nc2ccccc2c(=O)n1NC(=O)c1c(O)c2cccc3c2n(c1=O)CC3, O=C(c1ccc(Oc2ccc(Cl)cc2)c([N+](=O)[O-])c1)N1CCCC1, Cc1nc2ccccc2nc(C)c1=NOCc1ccc(Cl)cc1Cl, C/C(=N/N1CCN(Cc2cccc3ccccc23)CC1)c1cccnc1, COc1ccc2cc(-c3[nH]ncc3CNCCn3nc(C)cc3C)ccc2c1, Cc1ccc(S(=O)(=O)N2CCN(C(=O)N3CCOCC3)CC2)c(C)c1, COc1ccc(NC(C(=O)Nc2cccc(C(C)=O)c2)c2ccccc2)cc1 (configuration not stated), CN(c1cccc(NC(=O)c2ccc(CN3CCc4ccccc4C3)cc2)c1)S(C)(=O)=O, O=C(CSc1nnc(-c2c[nH]c3ccccc23)n1-c1ccc(F)cc1)NCc1ccco1, Cn1nc(C(F)(F)F)cc1-c1ccc(/C=C(\C#N)C(=O)c2cccc(C(F)(F)F)c2)s1, Cc1ccc(NC(=O)/C(=C/c2ccc([N+](=O)[O-])cc2)NC(=O)c2ccccc2)cc1, CC1(C)Cc2cccc(OCC(=O)N3CCN(c4ccc([N+](=O)[O-])cc4)CC3)c2O1, Cc1ccc(NC(=O)CN2CCC3(O)CCCCC3C2c2ccc3c(c2)OCO3)c(C)c1 (configuration not stated), Clc1ccc(Nc2nc(-c3cccs3)cs2)nc1, Cc1cccc(N2CC(C(=O)Nc3ccccc3N3CCCC3)CC2=O)c1C (configuration not stated), CCOC(=O)N1CCN(S(=O)(=O)c2ccc(OC)cc2)CC1, CN1CCN(NC(=O)Nc2ccc(Br)cc2)CC1, CC1CCC(N2CC(=O)N(Cc3ccc4c(c3)OCO4)C(c3ccc(F)cc3)C2=O)CC1 (configuration not stated), Cc1ccc(CN(CC(=O)NCC2CCCO2)S(=O)(=O)c2ccc(C)cc2)cc1 (configuration not stated), CCOC(=O)c1ccc(NC(=O)c2nc[nH]c2C(=O)N[C@@H](CCCCNC(=O)OC(C)(C)C)C(=O)OC(C)(C)C)cc1, O=C1CSC2=NCN(c3ccccc3)CN12, Cc1c(Cl)cccc1NC(=O)NCCCN1CCCC1=O, O=S(=O)(NC1CCCC1)c1ccc(-n2cnnn2)cc1, Cc1cccc(-n2c(Cc3cc(=O)[nH]c(=O)[nH]3)nnc2SCC(=O)Nc2cccc(C(F)(F)F)c2)c1, Cc1ccc2oc(=O)c3cnn(CC(=O)N(Cc4ccco4)C4CCCCC4)c3c2c1, O=C(NC1CCCC1)C(c1ccc(Cl)cc1)N(C(=O)c1csnn1)C1CC1 (configuration not stated), Cc1ccc(C(c2nnnn2CS(=O)(=O)c2ccc(C)cc2)N2CCC(C)CC2)cc1 (configuration not stated), CCOCCOCCC(C(=O)O)P(=O)(c1ccccc1)c1ccccc1 (configuration not stated), COc1ccc(-c2[nH]nc(-c3ccccc3)c2-c2nc3ccccc3[nH]2)cc1, COc1cc(C)c(S(=O)(=O)N2CCOCC2)c(C)c1C, CC1CCN(Cc2nc(-c3ccc(Cl)cc3)no2)CC1, COc1c(Br)cc2c(C)c(C(=O)N3CCOCC3)oc2c1Br, CCN1C(=O)[C@@H]2[C@@H](c3ccc(-c4ccc(OC)cc4)c(OC)c3)N3CCC[C@@]3(C(=O)OC)[C@@H]2C1=O, O=C(CN1CCCC1)N1CCN(c2ccccc2)CC1, COc1cccc(CNC(=O)C2CC(=O)N(C3CCCCCCC3)C2)c1 (configuration not stated), Cn1nc(C(C)(C)C)c(NC(=O)c2sccc2Cl)c1C(C)(C)C, CCn1cc(C(=O)NCCCN2CCCCCC2)c(=O)c2cc(S(=O)(=O)N3CCc4ccccc4C3)ccc21, CCOC(=O)[C@H]1CCC[C@@H](NS(=O)(=O)c2ccc(NC(C)=O)cc2)C1, COC(=O)[C@@H]1C[C@@]2(O)[C@@H](O)[C@@H](O)[C@@H](O)C[C@H]2N1Cc1ccc(C)s1, O=C(CCN1C(=O)[C@H]2CC=CC[C@H]2C1=O)NCc1nc(-c2ccccc2)no1, O=C(NCc1ccccn1)c1ccc2nc(-c3ccco3)c(-c3ccco3)nc2c1, Cc1ccccc1N1CCN(S(=O)(=O)c2ccc3ccccc3c2)CC1, Cc1nnc(SCc2cc(=O)[nH]c(N3CCN(Cc4ccccc4)CC3)n2)s1, O=C(N/N=C/c1ccc([N+](=O)[O-])o1)c1cccc(S(=O)(=O)N2CCOCC2)c1
